The values that follow come from the supplement of paper PMC13380429.

The test system of assay [1] is Vero E6 infected with SARS-CoV-2. Put plainly: morphology score (similarity to uninfected cells); higher = more like uninfected cells. The note with it: 24 h.
The test system is the same in assay [2]. The assay can be described thus: SARS-CoV-2 infection rate relative to infected DMSO; higher = more infection, active = 60 or less. The note with it: 24 h.

In assay [1], `CCCOc1ccc2[nH]cc(C3=CCNCC3)c2n1` (10 µM) displayed a morphology score of 0.24. The SARS-CoV-2 infection rate in assay [2] is 96% (inactive).
As to `CC(C)CC(NC(=O)OCC1c2ccccc2-c2ccccc21)C(=O)O` (stereo in doubt) (10 µM), the morphology score in assay [1] turned out to be 0.145. Moreover, the SARS-CoV-2 infection rate in assay [2] was 96% (inactive).
For `NC1=NCC2c3ccccc3Cc3ccccc3N12` (stereo not drawn) [epinastine] (10 µM), the morphology score in assay [1] was 0.0427. Besides, the SARS-CoV-2 infection rate in assay [2] was 114% (inactive).
In the case of `COc1ccc(NS(=O)(=O)c2ccc(N)cc2)nn1` [sulfamethoxypyridazine] (10 µM), the morphology score in assay [1] came out at 0.0793. Further, in assay [2], the SARS-CoV-2 infection rate is 110% (inactive).
The corresponding values for `C[C@](N)(Cc1ccc(O)c(O)c1)C(=O)O` [methyldopa] (10 µM) are -0.111 and 97.5% (inactive).
Turning to `CCOC(=O)[C@H](CCc1ccccc1)N[C@@H](C)C(=O)N1[C@H](C(=O)O)C[C@H]2CCCC[C@@H]21` [trandolapril] (10 µM), the morphology score in assay [1] came to 0.00679. In addition, the SARS-CoV-2 infection rate in assay [2] is 106% (inactive).
In turn, `CS(=O)(=O)CCNCc1nc(-c2ccc3ncnc(Nc4ccc(OCc5cccc(F)c5)c(Cl)c4)c3c2)cs1` (10 µM) yielded a morphology score in assay [1] of -0.294. Further, the SARS-CoV-2 infection rate in assay [2] is 116% (inactive).
In turn, `C[N+](C)(C)CCOC(N)=O` [carbachol] (10 µM) gave a morphology score in assay [1] of -0.148. Also, the SARS-CoV-2 infection rate in assay [2] is 101% (inactive).
Compound `Cn1cnc([N+](=O)[O-])c1Sc1ncnc2[nH]cnc12` [azathioprine] (10 µM) displayed a morphology score in assay [1] of 0.172. Besides, in assay [2], the SARS-CoV-2 infection rate is 95.5% (inactive).
In assay [1], `c1ccc(COCCCc2c[nH]cn2)cc1` [proxyfan] (10 µM) yielded a morphology score of -0.149. The SARS-CoV-2 infection rate in assay [2] was 115% (inactive).
The corresponding values for `CCCN[C@@H]1CCc2c(OC)cccc2[C@@H]1C` (10 µM) are 0.0456 and 100% (inactive).
The corresponding values for `O=C(Nc1ccc(O)cc1)c1ccccc1O` [N-salicoylaminophenol] (10 µM) are 0.168 and 102% (inactive).
Compound `COc1ccc(-c2cc(=O)c3c(O)c(OC)c(O)cc3o2)cc1OC` [eupatilin] (10 µM) returned a morphology score in assay [1] of -0.0115. Moreover, the SARS-CoV-2 infection rate in assay [2] was 109% (inactive).
The compound `CNC(=O)c1ccc2c(c1)S(=O)(=O)c1ccccc1C2=O` (10 µM) yielded a morphology score in assay [1] of -0.0141. Also, the SARS-CoV-2 infection rate in assay [2] is 108% (inactive).
The corresponding values for `CN1C(C(=O)Nc2ccccn2)=C(O)c2sc(Cl)cc2S1(=O)=O` [lornoxicam] (10 µM) are 0.00915 and 97% (inactive).
`c1cc(OCCN2CCCCC2)cc(-c2n[nH]c3ccc(-c4nnc[nH]4)cc23)c1` (10 µM): the morphology score in assay [1] amounted to 0.363. Also, the SARS-CoV-2 infection rate in assay [2] is 94.5% (inactive).
For `CC(=O)OCC(=O)[C@H]1CC[C@H]2[C@@H]3CCC4=CC(=O)CC[C@]4(C)[C@H]3CC[C@]12C` [deoxycorticosterone-acetate] (10 µM), the morphology score in assay [1] is -0.0375. Moreover, in assay [2], the SARS-CoV-2 infection rate is 102% (inactive).
On the same counts, the results for `CCOc1cc(C(C)(C)C)ccc1C1=N[C@@](C)(c2ccc(Cl)cc2)[C@@](C)(c2ccc(Cl)cc2)N1C(=O)N1CCN(CCCS(C)(=O)=O)CC1` (10 µM) are -0.0507 and 104% (inactive).
On the same counts, the results for `COc1ccc2c(c1)c(CC(=O)O)c(C)n2C(=O)c1ccc(Cl)cc1` [indomethacin] (10 µM) are 0.0755 and 104% (inactive).
Regarding `Cc1cccc(C)c1NC(=O)C[N+](C)(C)C` (10 µM), the morphology score in assay [1] was 0.198. For the same compound, the SARS-CoV-2 infection rate in assay [2] is 97% (inactive).
On the same counts, the results for `O=C(CN1C(=O)C2(CCCC2)NC[C@H]1c1cc(F)cc(F)c1)Nc1ccc2c(c1)C[C@@]1(C2)C(=O)Nc2ncccc21` (10 µM) are 0.0766 and 101% (inactive).
The corresponding values for `C[C@@H](CN1CC(=O)NC(=O)C1)N1CC(=O)NC(=O)C1` [dexrazoxane] (10 µM) are 0.0659 and 97% (inactive).
Regarding `N#Cc1cn([C@@H]2O[C@H](CO)[C@@H](O)[C@H]2O)c2ncnc(N)c12` [toyocamycin] (0.833333 µM), the morphology score in assay [1] was -0.0555. Also, the SARS-CoV-2 infection rate in assay [2] was 104% (inactive).
Turning to `COc1ccccc1N1CCN(CCCCNC(=O)c2ccc3ccccc3c2)CC1` (10 µM), the morphology score in assay [1] was -0.00528. Also, the SARS-CoV-2 infection rate in assay [2] is 94.5% (inactive).
The corresponding values for `N#CC1(c2ccc(NC(=O)c3cccnc3NCc3ccncc3)cc2)CCCC1` [apatinib] (10 µM) are 0.31 and 107% (inactive).
In the case of `COc1ccccc1CC(=N)N1C[C@@H]2C(=O)CCC(c3ccccc3)(c3ccccc3)[C@@H]2C1` (10 µM), the morphology score in assay [1] is -0.184. Moreover, in assay [2], the SARS-CoV-2 infection rate was 110% (inactive).
Compound `CCc1ccccc1OC[C@@H](O)CN[C@H]1CCCc2ccccc21` (10 µM) had a morphology score in assay [1] of 0.0335. In addition, in assay [2], the SARS-CoV-2 infection rate is 93% (inactive).
On the same counts, the results for `O=[N+]([O-])c1c(Nc2cc(F)cc(Cl)c2)ccc2nonc12` (10 µM) are 0.097 and 94.5% (inactive).
Compound `CCOC(=O)[C@H](CCc1ccccc1)N[C@@H](C)C(=O)N1Cc2ccccc2C[C@H]1C(=O)O` [quinapril] (10 µM) yielded a morphology score in assay [1] of -0.145. Further, the SARS-CoV-2 infection rate in assay [2] was 109% (inactive).
